# Measured values as given in ChEMBL document CHEMBL3988442, “University of Dundee, Small-Polar-MMV Screening Library” (2021).
# Screen size: about 48,000 compounds; about 13,000 (27%) showed an effect of 50% or more. The list shows a part of the results.
# Tested on: Wolbachia pipientis
# Experiment: Anti-Wolbachia Cell-Based Screen
# Assay type: functional
# Design: scale not given: in the data most compounds retested in dose-response had high values
# Settings: 5 µM
row,Compound,Percent Effect
1,O=C1CCCN1Cc1ncn2c1CN(C(=O)NC1CCCC1)CCC2,86.82%
2,Cc1ccc(OC(C)CNC(=O)c2c[nH]nn2)cc1 (configuration not stated),4.97%
3,Cc1ncc(COc2ccc(N(C)S(C)(=O)=O)cc2)s1,-0.05196%
4,CCOCC1CN(c2ccc(C)nn2)Cc2nn(CC)cc21.O=C(O)C(F)(F)F.O=C(O)C(F)(F)F (configuration not stated),10.42%
5,CCOC(=O)[C@]12CCCN(Cc3ccco3)C[C@H]1CN(S(C)(=O)=O)C2.O=C(O)C(F)(F)F,113.6%
6,CCN(C)C[C@@H]1CN(S(=O)(=O)c2cccc(Cl)c2)C[C@@H]1CO,13.86%
7,Cl.c1cnc2c(c1)cc([C@@H]1CCCO1)n2CCN1CCOCC1,92.89%
8,CC(=O)NCC(=O)N1CCc2c(CN(C)C)nn(C(C)C)c2C1,-2.95%
9,Cc1ccc(Cl)cc1S(=O)(=O)NCc1cnc(N(C)C)n1C,-1.472%
10,Cc1nccnc1CCC1COCCN1C(=O)CCc1c(C)noc1C (configuration not stated),121.1%
11,CC(C)(C)c1cn(C2CCN(C(=O)c3cnccn3)CC2)nn1,-4.102%
12,Cc1nc(C)n(CC2CCCN(Cc3cccc(F)c3F)C2)n1 (configuration not stated),100.4%
13,Cc1cc(C(=O)NCCN2CCCCC2C)nn1C(C)(C)C (configuration not stated),107.2%
14,Cc1nc(C2CCCNC2)cc(N(C)CCc2cn[nH]c2)n1 (configuration not stated),4.214%
15,NC(=O)CN1C(=O)CO[C@H]2CN(Cc3ccc(Cl)cc3)C[C@H]21,-3.813%
16,COc1ccc(C(=O)N2CCCC2c2cnn(C)c2)cn1 (configuration not stated),112.3%
17,CC(=O)N[C@@H]1Cc2ccccc2[C@H]1Nc1ccncn1,4.323%
18,NCCN1C(=O)CC[C@H]2CN(Cc3ccc4occc4c3)CC[C@H]21,-1.233%
19,COC1CCN(C(=O)C2CC(=O)N(c3ccccc3Br)C2)CC1 (configuration not stated),-10.75%
20,O=C(O)c1cc(S(=O)(=O)Nc2ccc(F)cc2F)cc2c1OCCO2,104.7%
21,CC(=O)NCCn1ccnc1-c1cccc(C(C)N(C)C)c1 (configuration not stated),4.198%
22,Cc1n[nH]cc1CNC(C)c1cccc(N2CCCC2=O)c1.Cl (configuration not stated),3.207%

row,Compound,Percent Effect
1,CC(=O)N(CCc1ccccc1)CC(=O)NC(C)(C)C#N,-33.05%
2,Cc1ccc(C(NC(=O)[C@H]2CC[C@@H](O)CC2)c2cccnc2)cc1C (some centres not stated),-7.536%
3,CCc1nc(CNC(C)(CO)C2CCCCC2)no1 (configuration not stated),105.4%
4,CCCN(CC)C(=O)c1cc2c(c3ccccc3n2C)n1C(=O)N(C)C,-10.54%
5,Cc1cccc2c1nc(COCC(=O)O)n2-c1cnc(N)cn1,0.6066%
6,COc1ccc(Cl)cc1CCNC(=O)N(C)CC1CCOC1 (configuration not stated),11.56%
7,O=C(NC1CCCC1)NC1CCc2[nH]c(=O)ccc2C1 (configuration not stated),2.289%
8,CC(C)c1nccn1C1CCCN(C(=O)c2ccsc2)C1 (configuration not stated),-9.917%
9,c1cc(CCN2CCC(c3n[nH]c(C4CC4)n3)CC2)ccn1,9.327%
10,CCOC(=O)C1CCCN(c2ccc(-c3nc(C)no3)cn2)C1 (configuration not stated),-3.256%
11,COCCN1CCN(Cc2c(C)noc2C)Cc2ccc(C)nc21.O=C(O)C(F)(F)F.O=C(O)C(F)(F)F,-3.796%
12,O=C1[C@H]2CC[C@H](CN(C3CCOCC3)C2)N1Cc1cscn1,-44.85%
13,CCCc1n[nH]c(C2CN(Cc3ncc[nH]3)CCO2)n1 (configuration not stated),0.7755%
14,Fc1cccc(-n2ccc(CN3CCCC3Cn3cccn3)n2)c1 (configuration not stated),141.1%
15,O=C(NCCN1CCCc2ccccc21)c1scnc1Cl,4.891%
16,Cn1cc(C(=O)N2CCCCC2CCc2ccc(O)cc2)cn1 (configuration not stated),-2.601%
17,O=C([C@@H]1Cc2[nH]cnc2CN1C(=O)NC1CCCCC1)N1CCCC1,6.906%
18,Cc1ccc(N2CC[C@H](O)[C@@H]2Cc2cnn(C)c2)nn1,105.5%
19,CC(C)C(=O)N1CCCc2c(cnn2-c2ccccc2)C1,142.7%
20,CC(=O)N1C[C@H]2CCCN(Cc3ccc(C)o3)[C@H]2C1.O=C(O)C(F)(F)F,-21.55%
21,CN1CCCCC12CCN(c1nncs1)C2 (configuration not stated),-10.05%
22,CS(=O)(=O)N1CC[C@H]2OCC[C@@]2(C(=O)NCCc2ccccn2)C1.O=C(O)C(F)(F)F,88.95%

row,Compound,Percent Effect
1,CN1CCC(Cc2cc(Nc3ncccn3)ncn2)CC1,-2.002%
2,Cc1cc2cc(C(=O)N3CC[C@H](O)[C@]4(CCCO4)C3)ccc2o1,1.113%
3,Cc1nnc(NCC2(c3ccccc3)CCOCC2)c(C#N)c1C,-16.92%
4,Cn1c(NCC(=O)N2CCCCC2)c(C#N)c(=O)n(C)c1=O,-4.549%
5,COc1ccc(C2CCCN2c2ccc(C#N)cn2)c(OC)c1 (configuration not stated),3.649%
6,c1coc(-c2noc(CN3CCC(c4ccn[nH]4)CC3)n2)c1,3.524%
7,Cc1ccoc1C(=O)N1CCO[C@H]2[C@H](OCC3CCOCC3)CC[C@@H]21,-7.099%
8,O=C(NCCO)Nc1cccc(Cl)c1SC(F)F,0.2889%
9,CCN(CC(=O)NC(C)C)S(=O)(=O)N1CCC(C)C1 (configuration not stated),1.094%
10,COc1ccccc1C1CCN(C(=O)c2ncccc2OC(C)C)C1 (configuration not stated),1.547%
11,COCCN1CCC(c2cncc(-c3ccccc3C)n2)CC1,100.9%
12,CNS(=O)(=O)c1ccc(C(=O)N2CCCC2Cc2ccccc2)o1 (configuration not stated),9.44%
13,O=C(O)C(F)(F)F.O=C1COC2(CCN(Cc3cccs3)CC2)CN1c1ccccc1,-12.07%
14,Cc1ccc(CN2CCN(c3ncccc3C(N)=O)CC2CCO)cc1 (configuration not stated),0.06546%
15,CCc1ccc(C(NC(=O)CCS(C)(=O)=O)C(C)(C)C)o1 (configuration not stated),18.74%
16,CCN(CCn1cccn1)Cc1nc(-c2cccc(C)c2)oc1C,-6.378%
17,CC(=O)N1CCN(Cc2ccco2)CC2(CC(=O)N(C)C2)C1.O=C(O)C(F)(F)F (configuration not stated),97.89%
18,Cc1ccc2cc(C(=O)N3CCCCC3c3nc[nH]n3)ccc2n1 (configuration not stated),-6.785%
19,CN(C)c1ccc(C(O)CNS(=O)(=O)C2CC2)cc1 (configuration not stated),-7.172%
20,CCc1ncc(C(=O)N2CCC(O)(CN3CCOCC3)C(C)(C)C2)cn1 (configuration not stated),21.42%
21,CC1CCc2nc(O)c(C(=O)NCc3ccncc3)cc2C1 (configuration not stated),0.9729%
22,CN1CCC2(CC1)CN(C(=O)c1onc3ccccc13)CCCN2C,72.92%

row,Compound,Percent Effect
1,N#Cc1ccc(CCC(=O)N2CCC(CN3CCOCC3)CC2)cc1,91.48%
2,CC(C)NCC1(O)CCCN(CCC2CCCCC2)C1=O (configuration not stated),-46.74%
3,O=C(NCc1cc(C2CC2)n(C2CCCC2)n1)C1CC1,118.5%
4,CN(Cc1cc(F)cc2cccnc12)CC1CCN(CCO)CC1,-1.587%
5,Cc1cn2c(=O)c(-c3ccnc(N[C@@H]4CCOC4)n3)cnc2s1,101%
6,CC(=O)N1CCC(C(=O)Nc2nc(C3CC3)cs2)CC1,19.21%
7,Cc1ocnc1C(=O)N[C@H]1CN(CC2CCC2)C[C@@H]1C(C)C,16.35%
8,Fc1cc(CNc2nncs2)ccc1Cl,-25.14%
9,CN(C)C(=O)CN1CCC2(CC1)CC(=O)c1ccc3ccccc3c1O2,109.8%
10,Cc1oc(-c2ccoc2)nc1CN1CCCCC1CCc1ccccc1 (configuration not stated),-13.12%
11,CC(=O)N1CCC(Nc2cccc(OC(F)F)c2C)CC1,-10.39%
12,CCc1noc(CSc2n[nH]c(-c3ccccn3)n2)n1,-7.886%
13,O=C(CN1CCCc2c(F)cc(Br)cc21)N1CCCC1,-2.164%
14,O=C1CC2(CCCCC2)CC(=O)N1CC(O)COCc1ccc(Cl)cc1 (configuration not stated),-11.1%
15,NC(=O)C(NC(=O)c1cc(Br)c[nH]1)c1ccccc1 (configuration not stated),0.3716%
16,CC(NC(=O)NCCCn1cccn1)c1ccc2c(c1)NC(=O)CO2 (configuration not stated),-10.21%
17,CC(C)Cc1cc(NC(=O)c2ccccc2F)n(C)n1,99.33%
18,COCC1CCN(CCCc2cccc(OC)c2)CC1,-10.46%
19,O=C(NCC1CC1)C1=NOC2(CCN(Cc3ccsc3)C2)C1 (configuration not stated),-10.07%
20,Cc1ccnc(NC(=O)c2cncc(C3CCNCC3)n2)c1,117.9%
21,CC(Cn1cc(Cl)cn1)C(=O)Nc1ccc(CN2CCCCCC2)cc1 (configuration not stated),106.4%
22,Cc1nc(CN2CCC23CCN(Cc2ccoc2)CC3)cs1,97.06%

row,Compound,Percent Effect
1,CC(C)(C)SCCCC(=O)N1CCC(Nc2cccnn2)CC1,-0.09307%
2,CCc1nc(CN2CCOC(CN(CC)c3cccnn3)C2)cs1 (configuration not stated),0.2652%
3,NC(=O)C1CN(C(=O)Nc2ccc(SC(F)(F)F)cc2)CCO1 (configuration not stated),111.1%
4,COCCN(Cc1ccc(F)cc1Cl)C(=O)c1c(C)noc1C,-7.474%
5,CCN(CC)C(=O)CCn1ncc2c(Cl)cccc21,18.4%
6,CC(C)c1nnc(NC(=O)CN2C(=O)c3ccccc3NC2C(C)C)s1 (configuration not stated),94.59%
7,CC(O)(CN1CCN(CCO)CC1)c1cccc(C(F)(F)F)c1 (configuration not stated),117%
8,CN(CC(=O)Nc1cc(C(F)(F)F)c[nH]c1=O)Cc1ccccc1,-11.84%
9,CC(C)Oc1nnc(SCC(=O)NCC(=O)N2CCCC2)s1,11.98%
10,COCC1CN(C(=O)c2cccn2C)Cc2c1cnn2CC1CC1.O=C(O)C(F)(F)F (configuration not stated),4.422%
11,Cc1nc(CN2CCCC(CCc3ccccc3C(F)(F)F)C2)no1 (configuration not stated),-1.662%
12,CN1N=C(C(=O)N2CCCC(CCc3c(F)cccc3F)C2)CCC1=O (configuration not stated),7.677%
13,CS(=O)(=O)NCC1CCCN(C(=O)COCC(F)(F)F)C1 (configuration not stated),-5.002%
14,CCc1c(C)nn(CC(=O)NC(C(=O)O)c2c(C)n[nH]c2C)c1C (configuration not stated),1.191%
15,Cc1cccc(CN2Cc3[nH]nc(COCc4nccs4)c3C2)n1.O=C(O)C(F)(F)F,-5.307%
16,O=c1oc(-c2ccccc2)nn1CN1CCC(N2CCCCC2)CC1,-11.85%
17,CS(=O)(=O)c1cccc2c1CCCN2C(=O)Cc1cccc(F)c1,14.6%
18,O=C(CN(Cc1ccco1)C1CC1)Nc1ccc(Br)cn1,5.807%
19,CCCc1nc(CNC(=O)Cc2cc(C)no2)cs1,-3.893%
